This passage reports growth results from PubChem BioAssay (NCI).

Several values for one entry are separate records, joined by “and”; a condition that tells them apart may be missing. Equal entries are not always repeated. About 83,000 compounds went through this panel and 20% of them were active in at least one assay; those are over-represented in the sample as a whole.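 Values shown are percent growth following 48 h exposure of cells in 96-well plates to a single concentration of compound; below 10 was considered active.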 Activity calls are given as the source filed them.

The assay deals with HL-60(TB) leukemia. Put plainly: NCI-60 one-dose screen, 48 h (100 = growth as untreated, 0 = no growth, -100 = all killed). To be noted: 10 µM unless noted.
On to `CCOC(=O)/C=C1/SC(=Nc2ccc(C#N)cc2)N(Cc2ccco2)C1=O`, for which the growth was -26.6% (active).

Regarding `Cc1ccc(/C=C2\CN(Cc3cn(CCNc4ccnc5cc(Cl)ccc45)nn3)C/C(=C\c3ccc(C)cc3)C2=O)cc1`, the growth was -28.8% (active).

Turning to `CCOC(=O)C1=C(N)Oc2c(sc3c(C)cccc23)C1c1ccc(OC)cc1` (stereo not given), the growth is 1.54% (active).

In the case of `COC(=O)CCC(=O)C(=O)OC`, the growth was -21% [10 mM] (active).

Take `CC(=O)N1N=C(C2C(=O)N(C)C(=O)N(C)C2=O)CC1c1ccccc1C(=O)O` (stereo not given): the growth was 92.2% (inactive).

On to `c1nc(SC2=NCCN2)c2[nH]cnc2n1`, for which the growth was 22.6% (inactive).

Turning to `N#Cc1cccc(/C=C(/C(=O)c2ccccc2)c2ccccc2)c1`, the growth was 43.7% (inactive).

Take `O=C(CC(c1ccccc1)N1CCOCC1)c1ccccc1` (stereo not given): the growth was 83.1% (inactive).

As for `CC(C)Cn1cnc2c3ccccc3nc(NCn3nc(-c4cc(Cl)cc(Cl)c4Cl)oc3=S)c21`, the growth is 43.8% (inactive).

On to `COc1cc(/C=C/C(C)=O)ccc1O`, for which the growth was 81% (inactive) and 77.8% (inactive).

In the case of `OCCCC1CCN(C(Cc2ccccc2)c2ccccc2)CC1` (stereo not given), the growth is 95.8% (inactive).

With `CCOC(=O)c1cc(/C(=N\O)c2cc(OC)c(OC)c(OC)c2)n2c(C)cccc12`, the growth is 3.22% (active).

`C[n+]1c(/C=C/c2c[nH]c3ccccc23)ccc2ccccc21`: the growth was 73.9% (inactive).

As to `Cc1cc(C)n(Cc2cc(C(C)(C)C)cc(C(C)(C)C)c2)c(=O)c1C#N`, the growth is 100% (inactive).

As to `CCN(CC)CCOc1cccc2c1C(=O)c1cccc(OCCN(CC)CC)c1C2=O`, the growth is 19.7% (inactive).

For the compound `Fc1ccc(-n2cc(COc3ncnc4sc5c(c34)CCCC5)nn2)cc1Cl`, the growth was 101% (inactive).

In the case of `O=C(/C=C/c1ccccc1)c1ccc(Nc2nc(NCCO)nc(Nc3ccc(Cl)cc3)n2)cc1`, the growth was 101% (inactive).

On to `O=C(O)c1ccc(-c2nn(-c3ccc(C(=O)O)cc3)cc2/C=N/Nc2c(F)c(F)cc(F)c2F)cc1`, for which the growth was 96.5% (inactive).

Turning to `O=C(Nc1ccc(-n2ccc3c(NC(=O)c4ccccc4)ncnc32)cc1)Nc1cccc(Cl)c1Cl`, the growth is 62.9% (inactive).

Turning to `COc1ccc2cc(C(=O)c3coc4ccc(O)cc34)ccc2c1`, the growth is 73.2% (inactive).

As to `Clc1ccc2c(c1)N(c1ncnc3ccc(-c4cnc5[nH]ncc5c4)cc13)CC2`, the growth is 34.5% (inactive).

Turning to `CCCCCCCOc1c(OC)cc(C2CC(=O)Nc3c2c(C)nn3-c2nc3ccccc3[nH]2)cc1OC` (stereo not given), the growth was 10.5% (inactive).

With `Nc1ccc(S(=O)(=O)O)c2ccc(N=Nc3ccc(N=Nc4ccc(S(=O)(=O)O)cc4)c4ccccc34)c(O)c12`, the growth is 70.5% (inactive).

Regarding `CC1=CC(O)C2CC1C2(C)C` (stereo not given), the growth was 100% (inactive) and 73.7% (inactive).

Consider `N#CC1=C(c2ccc(Br)cc2)NC(SCC(=O)c2ccc(Br)cc2)NC1=O` (stereo not given), for which the growth was 96% (inactive).

For the compound `O=C1OCC2=C1C(c1cccc(Cl)c1)c1cc3c(cc1N2CCO)OCCO3` (stereo not given), the growth was -20% (active).

For `COc1ccc(-c2cc3ccc(N(C)C)cc3nc2N)c(F)c1`, the growth was -15.4% (active).

For the compound `Nc1ncnc2c1c(-c1ccc(Oc3ccccc3)cc1)nn2C[C@@H]1SSC[C@H]1O`, the growth was -27.5% (active).

`OC(Cc1cccnc1)c1ccccc1` (stereo not given): the growth is 64.3% (inactive).

Regarding `CCCCOc1ccc(/C=N/Nc2cc(C)nc3ccc(Cl)cc23)cc1`, the growth was -30.2% (active).

As to `NC(CCc1nc2ccccc2c(=O)[nH]1)C(=O)O` (stereo not given), the growth was 103% (inactive).

For the compound `O=C(N/N=C/c1cccc(O)c1)c1ccc(C(F)(F)F)nc1Nc1cccc(C(F)(F)F)c1`, the growth was -30.4% (active).

Consider `O=C(CSc1nccc(Nc2ccc(S(=O)(=O)Nc3ccccn3)cc2)n1)c1ccc(Cl)cc1`, for which the growth was 95.3% (inactive).

In the case of `CNC(=O)c1cc(Oc2ccc(CC(=O)Nc3cc(C(C)(C)C)cn3C)cc2)ccn1`, the growth was 77.5% (inactive).

For the compound `COc1ccc(-c2nc3cc(C(=O)NCc4ccccc4)ccc3n2C2CCCCC2)cc1`, the growth was 71.1% (inactive).

For `O=c1c2cc(-c3ccccc3)sc2nc2sc(-c3ccccc3)nn12`, the growth is 96.4% (inactive).

Take `O=[N+]([O-])c1ccc(/C=N\NC(=S)Nc2ccc(F)cc2)cc1`: the growth was 114% (inactive) and 82.5% (inactive).

As for `CN1CCN(c2ccc(NC(=O)c3nc4ccc5[nH]ncc5c4c4c3CCCC4)cc2C(F)(F)F)CC1`, the growth is 28% (inactive).

`O=S(=O)(NCCCNc1nccc(-c2c(-c3ccc(F)c(O)c3)nc3occn23)n1)c1ccc(Cl)cc1`: the growth is 94.2% (inactive).

With `COc1cccc2c(=O)c3c(sc12)c(N1CCNCC1)nc1ccccc13`, the growth was -52.2% (active).
